Results published in publication PMC5540273 (PLoS ONE, 2017).

system: TYK2(JH1domain-catalytic); settings: concentration: 1 μM, replicates: in singlicate; n = 1
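Note: KINOMEscan kinase panel screen.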

Row | SMILES | %Inh
1 | CS(=O)(=O)c1ccc(-c2c(-c3ncn[nH]3)sc(N3CCOCC3)c2C#N)cc1 | 0%
2 | CCn1c(-c2cccnc2O)nc2cnccc21 [SB-736715] | 0%
3 | Cc1cc(-c2ccc3c(c2)CC[C@@H](N[C@@H](C)c2ccccc2)C3)cnc1N.Cl [GW412617] | 24%
4 | COc1ccccc1CNC(=O)c1cc(C(=O)c2ccccc2C)c[nH]1 [GSK364507] | 5%
5 | Cc1cccc(-c2nc(-c3ccc(S(C)(=O)=O)cc3)sc2-c2ccnc(NCCc3ccccc3)c2)c1 | 0%
6 | CC(=O)Nc1nc2cnc(Nc3cc(NC(=O)c4cccc(CCC#N)c4)ccc3C)nc2s1 | 21%
7 | Cc1cccc(-c2nc(C)cc(Nc3ccncc3)n2)n1 [GSK257997] | 0%
8 | CS(=O)(=O)c1ccc(-c2nc3n(c2-c2ccncc2)CCC3)cc1 [SKF-105942] | 0%
9 | Cl.c1ccc(-c2n[nH]cc2-c2ccnc(-c3ccc(CN4CCOCC4)cc3)c2)nc1 [GW776245] | 0%
10 | Nc1ncnc2[nH]c(-c3ccccc3)nc12 [AH5015] | 38%
11 | O=C(O)COc1ncnc2cc(-c3ccc4[nH]ncc4c3)sc12 | 29%
12 | COc1cc2ncn(-c3cc(OCC4CCCO4)c(C(N)=O)s3)c2cc1OC (stereo not shown) [GSK204607] | 15%
13 | Cc1ccc(NC(=O)Nc2cc(C(C)(C)C)nn2-c2ccccc2)cc1 [GSK1014915] | 25%
14 | Cc1cccc(-c2nc(Nc3ccc4[nH]ncc4c3)c3ccccc3n2)n1 [GW857175] | 11%
15 | CC(C)(C)c1ccc(C(=O)Nc2cn3cc(Cl)ccc3n2)cc1 | 0%
16 | Cn1cncc1-c1ccc2ncnc(Nc3ccc(OCc4ccccc4)cc3)c2c1 [GW320571] | 29%
17 | O=C(Nc1n[nH]c2nc(-c3nccs3)c(Br)cc12)C1CC1 [SB-742251] | 36%
18 | CN1C(=O)C(Nc2ccc(Cl)c(C(=O)O)c2)=C(c2ccc(Cl)cc2)C1=O [SB-404290] | 0%

Row | SMILES | %Inh
19 | Cc1cc(N2Cc3ccccc3C2)nc(Nc2ccc(S(=O)(=O)N3CCOCC3)cc2)n1.Cl [GSK1669917] | 7%
20 | CN(C)CCN(C)C(=O)c1cc(-c2ccncc2)c(-c2ccc(Cl)c(O)c2)o1.Cl.Cl [SB-710397] | 43%
21 | Cc1csc(-c2nc(Nc3ccncc3)c3ccccc3n2)n1 [GW869640] | 100%
22 | Cc1ccc(NC(=O)Nc2cccc(Cl)c2)cc1-c1ccc(C(=O)Nc2ccncc2)cc1 [GSK1398468] | 0%
23 | O=C(Nc1n[nH]c2cc(-c3cccc(F)c3F)ccc12)C1CC1 [SB-733894] | 1%
24 | O=C(Nc1ccccc1)Nc1cccc(Oc2ccc3nccn3n2)c1 | 14%
25 | Cl.O=C(Nc1cccc(-c2nn3ncccc3c2-c2ccnc(Nc3cccnc3)n2)c1)c1c(F)cccc1F [GSK312879] | 12%
26 | O=C(Nc1n[nH]c2nc(-c3nccs3)c(Br)cc12)C1CCCC1 [SB-742609] | 18%
27 | COc1cc(Nc2nccc(N3CCC(NC(=O)Nc4cc(C)ccc4C)C3)n2)cc(OC)c1OC (stereo not shown) [GSK1379762] | 39%
28 | COc1cc2nccc(Nc3ccc(NC(=O)c4ccc(C)cc4)c(O)c3)c2cc1OC.Cl [GW440132] | 0%
29 | O=C(Nc1ccc2c(c1)OCO2)NC1CCN(c2ccnc(Nc3ccc(F)cc3)n2)C1 (stereo not shown) [GSK1379724] | 9%
30 | O=C1NC(=O)C(N2CCc3ccccc32)=C1c1ccccc1Cl [SB-373598] | 0%
31 | Fc1cccc(COc2nnc(-c3ccc4c(c3)CCO4)o2)c1 | 3%
32 | Cc1cccc(-c2nc(Nc3cccc(C(N)=O)c3)c3ccccc3n2)n1 [GW876019] | 19%
33 | Cc1c(O)cccc1Nc1ccnc2ccc(C(F)(F)F)cc12.Cl [GW466413] | 9%
34 | COc1ccc(Nc2nccc(-c3cccc(NC(=O)c4cc5cc(F)ccc5[nH]4)c3)n2)cc1 [GSK1229782] | 41%
35 | Cc1cc(NCC(c2ccccc2)c2ccccc2)nc(NCc2ccc(C(F)(F)F)cc2)n1 [GW497681] | 9%

system: TYK2(JH2domain-pseudokinase); settings: concentration: 1 μM, replicates: in singlicate; n = 1

Row | SMILES | %Inh
36 | CS(=O)(=O)c1ccc(-c2c(-c3ncn[nH]3)sc(N3CCOCC3)c2C#N)cc1 | 0%
37 | CCn1c(-c2cccnc2O)nc2cnccc21 [SB-736715] | 0%
38 | Cc1cc(-c2ccc3c(c2)CC[C@@H](N[C@@H](C)c2ccccc2)C3)cnc1N.Cl [GW412617] | 6%
39 | COc1ccccc1CNC(=O)c1cc(C(=O)c2ccccc2C)c[nH]1 [GSK364507] | 21%
40 | Cc1cccc(-c2nc(-c3ccc(S(C)(=O)=O)cc3)sc2-c2ccnc(NCCc3ccccc3)c2)c1 | 18%
41 | CC(=O)Nc1nc2cnc(Nc3cc(NC(=O)c4cccc(CCC#N)c4)ccc3C)nc2s1 | 27%
42 | Cc1cccc(-c2nc(C)cc(Nc3ccncc3)n2)n1 [GSK257997] | 15%
43 | CS(=O)(=O)c1ccc(-c2nc3n(c2-c2ccncc2)CCC3)cc1 [SKF-105942] | 0%
44 | Cl.c1ccc(-c2n[nH]cc2-c2ccnc(-c3ccc(CN4CCOCC4)cc3)c2)nc1 [GW776245] | 0%
45 | Nc1ncnc2[nH]c(-c3ccccc3)nc12 [AH5015] | 99.3%
46 | O=C(O)COc1ncnc2cc(-c3ccc4[nH]ncc4c3)sc12 | 55%
47 | COc1cc2ncn(-c3cc(OCC4CCCO4)c(C(N)=O)s3)c2cc1OC (stereo not shown) [GSK204607] | 31%
48 | Cc1ccc(NC(=O)Nc2cc(C(C)(C)C)nn2-c2ccccc2)cc1 [GSK1014915] | 4%
49 | Cc1cccc(-c2nc(Nc3ccc4[nH]ncc4c3)c3ccccc3n2)n1 [GW857175] | 36%
50 | CC(C)(C)c1ccc(C(=O)Nc2cn3cc(Cl)ccc3n2)cc1 | 0%
51 | Cn1cncc1-c1ccc2ncnc(Nc3ccc(OCc4ccccc4)cc3)c2c1 [GW320571] | 0%
52 | O=C(Nc1n[nH]c2nc(-c3nccs3)c(Br)cc12)C1CC1 [SB-742251] | 77%
53 | CN1C(=O)C(Nc2ccc(Cl)c(C(=O)O)c2)=C(c2ccc(Cl)cc2)C1=O [SB-404290] | 0%

Row | SMILES | %Inh
54 | Cc1cc(N2Cc3ccccc3C2)nc(Nc2ccc(S(=O)(=O)N3CCOCC3)cc2)n1.Cl [GSK1669917] | 0%
55 | CN(C)CCN(C)C(=O)c1cc(-c2ccncc2)c(-c2ccc(Cl)c(O)c2)o1.Cl.Cl [SB-710397] | 45%
56 | Cc1csc(-c2nc(Nc3ccncc3)c3ccccc3n2)n1 [GW869640] | 83%
57 | Cc1ccc(NC(=O)Nc2cccc(Cl)c2)cc1-c1ccc(C(=O)Nc2ccncc2)cc1 [GSK1398468] | 26%
58 | O=C(Nc1n[nH]c2cc(-c3cccc(F)c3F)ccc12)C1CC1 [SB-733894] | 0%
59 | O=C(Nc1ccccc1)Nc1cccc(Oc2ccc3nccn3n2)c1 | 1%
60 | Cl.O=C(Nc1cccc(-c2nn3ncccc3c2-c2ccnc(Nc3cccnc3)n2)c1)c1c(F)cccc1F [GSK312879] | 19%
61 | O=C(Nc1n[nH]c2nc(-c3nccs3)c(Br)cc12)C1CCCC1 [SB-742609] | 31%
62 | COc1cc(Nc2nccc(N3CCC(NC(=O)Nc4cc(C)ccc4C)C3)n2)cc(OC)c1OC (stereo not shown) [GSK1379762] | 3%
63 | COc1cc2nccc(Nc3ccc(NC(=O)c4ccc(C)cc4)c(O)c3)c2cc1OC.Cl [GW440132] | 1%
64 | O=C(Nc1ccc2c(c1)OCO2)NC1CCN(c2ccnc(Nc3ccc(F)cc3)n2)C1 (stereo not shown) [GSK1379724] | 33%
65 | O=C1NC(=O)C(N2CCc3ccccc32)=C1c1ccccc1Cl [SB-373598] | 0%
66 | Fc1cccc(COc2nnc(-c3ccc4c(c3)CCO4)o2)c1 | 6%
67 | Cc1cccc(-c2nc(Nc3cccc(C(N)=O)c3)c3ccccc3n2)n1 [GW876019] | 25%
68 | Cc1c(O)cccc1Nc1ccnc2ccc(C(F)(F)F)cc12.Cl [GW466413] | 14%
69 | COc1ccc(Nc2nccc(-c3cccc(NC(=O)c4cc5cc(F)ccc5[nH]4)c3)n2)cc1 [GSK1229782] | 47%
70 | Cc1cc(NCC(c2ccccc2)c2ccccc2)nc(NCc2ccc(C(F)(F)F)cc2)n1 [GW497681] | 23%
